Compound activity (PubChem)
Hits are enriched below; roughly 12% of the tested compounds scored in any of these assays.
OTUD3 inh: inhibitors of human OTUD3 deubiquitinase; 47,000 compounds, 0.7% hits; OTU domain-containing protein 3 (Homo sapiens), Q5T2D3; inhibition, % at 25 µM; purified OTUD3, Ub-rhodamine fluorescence, 2 h; AID 1645858, 2021
USP28 inh: inhibitors of human USP28 deubiquitinase | Ubiquitin carboxyl-terminal hydrolase 28 (Homo sapiens), Q96RU2 | purified USP28, Ub-rhodamine cleavage fluorescence, 30 min | inhibition, % at 25 µM | 47,000 compounds, 3% hits | AID 1645857, 2021
USP17 inh: inhibitors of human USP17 deubiquitinase; inhibition, % at 50 µM; purified USP17, Ub-rhodamine cleavage fluorescence, 3 h; 47,000 compounds, 6.5% hits
Target sequence (A8MUK1 whole entry, looked up): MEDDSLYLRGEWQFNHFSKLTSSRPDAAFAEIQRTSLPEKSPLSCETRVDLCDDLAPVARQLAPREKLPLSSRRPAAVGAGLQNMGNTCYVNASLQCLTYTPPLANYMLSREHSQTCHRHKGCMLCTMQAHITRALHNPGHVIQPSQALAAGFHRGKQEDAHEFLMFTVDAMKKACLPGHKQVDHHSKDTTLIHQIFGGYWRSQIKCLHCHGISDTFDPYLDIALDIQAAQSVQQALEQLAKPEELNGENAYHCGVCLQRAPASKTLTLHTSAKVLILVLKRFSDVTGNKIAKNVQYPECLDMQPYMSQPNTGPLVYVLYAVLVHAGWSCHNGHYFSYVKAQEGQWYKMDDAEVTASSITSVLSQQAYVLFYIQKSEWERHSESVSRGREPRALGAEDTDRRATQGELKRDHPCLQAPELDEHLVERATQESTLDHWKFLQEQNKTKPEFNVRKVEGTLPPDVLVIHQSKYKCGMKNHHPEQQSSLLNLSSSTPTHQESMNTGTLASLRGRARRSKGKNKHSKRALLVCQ
USP30 block: inhibitors of human USP30 deubiquitinase; Ubiquitin carboxyl-terminal hydrolase 30 (Homo sapiens), Q70CQ3; purified USP30, Ub-rhodamine cleavage fluorescence; inhibition, % at 25 µM; 47,000 compounds, 5.3% hits
* = called active by the depositor; i = inactive; x = not tested or not shown. Cut-off read from the data, not from the text of the source: active = inhibition above about 30%; inactive = the rest.

SMILES | OTUD3 inh | USP28 inh | USP17 inh | USP30 block
CC(=O)N1CCCC(c2nc(C)cc(-c3ccccc3C(=O)O)n2)C1 (centres undefined) | -2 | -4 | -4 | 1
CCOc1ccc(Nc2cc(C(=O)NCCC3=CCCCC3)c3ccccc3n2)cc1 | 16 | 15 | 44* | 32*
Cc1ccc(Nc2nc(C(=O)N3CCN(c4ccccn4)CC3)cc3occc23)cc1Cl | -7 | 9 | 15 | -70
Cc1c(C)n(CCO)c2ncn3nc(-c4ccccc4O)nc3c12 | 10 | 7 | 23 | 7
Cc1ccc2[nH]c(=O)c(CN(CC3COCCO3)S(=O)(=O)c3ccc(F)cc3)cc2c1 (centres undefined) | -7 | -4 | 76* | 11
C1Cc2nc(C3CC3)nc(N3CCCC3)c2C1 | 10 | 20 | 4 | 11
CC(C)=CCC/C(C)=C/Cc1c(O)cc2c(c1O)C(=O)OC2 | 79* | 74* | 63* | 14
CC(C)CCn1c(=O)c2ccccc2n2c(CCC(=O)NCc3ccccc3Cl)nnc12 | 0 | -5 | -1 | -12
O=C(Nc1ccc(F)cc1F)c1cc(-c2ccccn2)n[nH]1 | -3 | -7 | 9 | 17
Cn1c(=O)c2c(ncn2CC(=O)OCC(=O)Nc2ccc3c(c2)CCC3)n(C)c1=O | -8 | 10 | -14 | -13
Cc1ccc(S(=O)(=O)N2CCN(c3c(C)n(C)c(=O)n(C)c3=O)CC2)c(C)c1 | 13 | 10 | 11 | 16
COc1ccc(OC)c(NC(=O)c2cc(-c3ccc(C)c(C)c3O)n[nH]2)c1 | 5 | 18 | 26 | 3
O=C(CN1C(=O)c2ccccc2C1=O)Nc1nc(-c2ccc(Br)cc2)cs1 | 9 | 32* | 7 | 47*
COc1ccc(-c2noc(N3CCCC(C(=O)Nc4cccc(OC)c4)C3)n2)cc1 (centres undefined) | 0 | 1 | 22 | -1
O=C(Nc1nc(C(=O)N2CCc3ccccc3C2)co1)C1CC1 | -5 | -7 | -12 | -2
COc1ccc(CNC(=O)CCc2nnc3n(Cc4ccccc4Cl)c(=O)c4ccccc4n23)cc1 | 33* | 36* | 43* | 40*
O=C(CSc1nnc(-c2ccncc2)n1Cc1ccccc1)c1ccc2[nH]c(O)cc2c1 | -5 | 27 | 58* | -48
COc1ccc2[nH]c3c(=O)n(Cc4cccnc4)cnc3c2c1 | -1 | 9 | 45* | 24
CN1C(=O)c2cc(NC(=O)c3ccccc3Cl)ccc2Oc2ccccc21 | -4 | 80* | 2 | 9
O=C(OCc1ccc([N+](=O)[O-])cc1)C1CCN(S(=O)(=O)c2cccc3cccnc23)CC1 | 18 | 28 | 3 | 44*
Cc1ccc(C(=O)N2CCC3(CCN3Cc3ccc(F)cc3)C2)cn1 (centres undefined) | -3 | -18 | -16 | -14
Cc1ccc2cc(CNC3CCCCC3)c(=O)[nH]c2c1 | -5 | -3 | 0 | -3
COc1ccc(S(=O)(=O)N2CCc3nc4ccccc4n3CC2)cc1 | 0 | -11 | 57* | 54*
CCN(C(=O)Cn1cnc(S(=O)(=O)N2CCOCC2)c1)c1cccc(C)c1 | 12 | 17 | 12 | 25
CN(C)C(=O)c1sc2ncccc2c1C1CN(c2ccncn2)CCO1 (centres undefined) | -13 | -25 | -21 | -51
SMILES | OTUD3 inh | USP28 inh | USP17 inh | USP30 block
Cc1ccc(Cl)cc1N1CCN(C(=O)CN2Cc3ccccc3C2=O)CC1 | 13 | 47* | 11 | 23
Cc1ccc(C)c(NC(=O)Cn2cc(C(=O)C3CC3)c3ccccc32)c1 | 15 | 57* | 62* | 76*
O=C(Cn1c(=O)n(CCC(=O)NC2CCCC2)c(=O)c2ccccc21)NCc1ccccc1Cl | 11 | -5 | 10 | 21
Cc1ccc(C)c(Cn2nnc3c(=O)[nH]c(C4CCN(S(=O)(=O)c5ccc(S(=O)(=O)NC6CCCC6)cc5)CC4)nc32)c1 | -4 | 21 | -8 | -1
COc1ccccc1CC(=O)N1CCC(c2nn(CCN)c3nccnc23)C1 (centres undefined) | 1 | 5 | 10 | 35*
CN1CCN(c2ncnc3c2oc2ccc(Cl)cc23)CC1 | 88* | -13 | -7 | 0
COc1cc(=O)n2c(c1C(=O)NCc1ccccc1F)CCCC2 | 0 | -8 | 3 | 0
CCN(CCCNC(=O)CCc1nnc2n(Cc3ccccc3)c(=O)c3ccccc3n12)c1cccc(C)c1 | 9 | 17 | x | 42*
COc1cccc(N2CC(=O)Nc3c(oc4nc(-c5ccccc5)cc(C)c34)C2=O)c1 | 22 | 4 | 3 | 37*
O=C(CSc1ncnc2c1oc1ccccc12)NCC1CCCO1 (centres undefined) | -1 | x | 2 | x
COc1ccc(OC)c(NC(=O)C2=C(C)Nc3ncnn3C2c2ccccc2OCc2ccc(C)cc2)c1 (centres undefined) | -5 | -3 | 58* | -20
O=C(Nc1ccc2c(c1)OCO2)c1ccc2noc(-c3ccc(Cl)cc3)c2c1 | 10 | 17 | 38* | 10
O=C1CC(c2ccco2)Cc2[nH]c(=O)c(-c3nc(-c4ccc(Cl)cc4)cs3)cc21 (centres undefined) | 38* | -5 | 6 | -337
CC(C)CCn1c(=O)c2ccccc2n2c(CCC(=O)NCCc3c[nH]c4ccccc34)nnc12 | -17 | 7 | 10 | 4
O=C(Cn1c(=O)[nH]c2ccccc2c1=O)NC1CCCC1 | 14 | 8 | 27 | 26
Cc1nc2ccccc2n1CCNC(=O)c1ccc(C#N)cc1 | -3 | -8 | 4 | -5
COc1ccccc1Nc1ncc(C(=O)NCc2ccc(F)cc2)c2ccccc12 | -2 | -4 | 35* | -29
O=C(Nc1cccc(Cl)c1)N1CCc2nc(N3CCCCC3)ncc2C1 | -5 | -1 | -6 | -65
Cc1ccc(S(=O)(=O)N(C)c2c(C)ccc(S(=O)(=O)N3CCCCC3)c2C)cc1 | 18 | 16 | 6 | 30*
O=C(Cc1sc(-c2ccccc2Cl)nc1-c1ccccc1)NC1CCCCC1 | -8 | -6 | -1 | -3
O=S1(=O)NC(=NCCc2ccc(Cl)cc2)c2ccccc21 | 7 | 9 | 35* | 29
O=C(Cn1c(C(F)(F)F)nc2cc3c(cc21)OCCO3)NC1CCCC1 | -6 | -6 | 35* | 3
Cc1ccc(Cn2nnc3c(=O)[nH]c(C4CCN(C(=O)CC(C)(C)C)CC4)nc32)cc1 | 4 | 32* | 10 | 29
O=C(NCCSc1ccc(Cl)cc1)c1cccc(F)c1 | 14 | 28 | 22 | 18
Cc1ccc(CN2CCCn3nc(C(=O)NCc4ccc(F)cc4)cc3C2=O)cc1 | 8 | 13 | 38* | 56*
Cc1cncc(C2CCCN(C(=O)c3cc(C(C)(C)C)[nH]n3)C2)n1 (centres undefined) | 16 | 9 | 16 | 17
COc1cccc(S(=O)(=O)N2CCn3nc(C(C)(C)C)cc3C2)c1 | 17 | 21 | 12 | 79*
CCc1cccc(NC(=O)C2CCCN(S(=O)(=O)c3c[nH]c(C(=O)N4CCCCC4)c3)C2)c1 (centres undefined) | -6 | 0 | 2 | -6
O=C(CN(Cc1ccc(Cl)cc1)S(=O)(=O)c1ccc(Cl)cc1)N1CCOCC1 | 16 | 16 | 21 | 63*
COc1cc(C)ccc1CN1CCC(c2ncncc2-c2noc(C)n2)C1 (centres undefined) | 0 | -4 | -10 | -2
